# Results published in PubChem BioAssay (EPA / NIEHS).
# Records with an inconclusive call do not appear. A structure can be active in one record and inactive in another. Calls of active or inactive are those of the source. Rule for the calls, unless noted: active = hit-call score of the fitted dose curve at least 0.9, where 1 is the maximum; inactive = score below 0.9.
# Key:
# [1] = CCTE_Shafer_MEA_dev_firing_rate_mean: CCTE's Neural Network Formation Assay for Mean Firing Rate, Shafer Lab (AID 2284031);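 for AC50: curve fitted for loss of firing so AC50 reflects decreased mean firing rate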
# In short: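 Primary rat cortical neurons on 48-well, 16-electrode MEAs (PEI-coated, laminin at plating), exposed from day 0 with compound renewed at DIV 5 and 9. Spikes recorded DIV 5, 7, 9, 12; well-mean firing rate collapsed to trapezoidal AUC, loss-of-signal vs DMSO.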
# [2] = CCTE_Shafer_MEA_dev_per_burst_spike_percent: CCTE's Neural Network Formation Assay for Percent of Spikes in a Burst, Shafer Lab (AID 2284032);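 for AC50: fitted as a decrease in burst spike percentage below DMSO baseline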
# In short: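 Rat primary cortical neurons on 16-electrode MEA wells, dosed from plating day 0 for 12 days with renewal on DIV 5 and 9; spikes-in-bursts percentage averaged over bursting electrodes, collapsed as AUC across days 5, 7, 9, 12; loss direction versus DMSO.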
# [3] = CCTE_Shafer_MEA_dev_active_electrodes_number: CCTE's Neural Network Formation Assay for Number of Active Electrodes, Shafer Lab (AID 2284040; active = hit-call score of the fitted dose curve at least 0.9, where 1 is the maximum;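 for AC50: potency for loss of active electrodes versus DMSO so lower counts are hits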)
# In short: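 Rat cortical primary cultures, 1.5 x 10^5 cells/well, PEI-coated MEA, laminin drop. Continuous exposure DIV 0–12; full media/compound change DIV 5, 9. Readout: electrodes with mean firing ≥5 spikes/min; AUC across days; loss vs DMSO.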
# [4] = CCTE_Shafer_MEA_dev_burst_rate: CCTE's Neural Network Formation Assay for Burst Rate, Shafer Lab (AID 2284042);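 for AC50: potency for loss of burst rate below DMSO control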
# In short: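 Primary rat cortical neurons on PEI-coated 48-well MEA plates (laminin added with cells at plating) (16 electrodes/well), exposed from plating to day 12, dosing renewed at DIV 5 and 9. Burst rate averaged over active electrodes, recorded DIV 5, 7, 9, 12, summarized as AUC; loss versus DMSO.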
# [5] = CCTE_Shafer_MEA_dev_bursting_electrodes_number: CCTE's Neural Network Formation Assay for Number of Bursting Electrodes, Shafer Lab (AID 2284043; active = hit-call score of the fitted dose curve at least 0.9, where 1 is the maximum;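 for AC50: potency is for loss of bursting electrodes relative to DMSO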)
# In short: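 Primary rat cortical neurons plated on 16-electrode MEA wells, exposed from day 0 with compound renewed at DIV 5 and 9. Electrodes bursting ≥1 burst per 2 min counted on days 5, 7, 9 and 12; trapezoidal AUC across days, fitted for loss versus DMSO.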
# [6] = CCTE_Shafer_MEA_dev_per_burst_interspike_interval: CCTE's Neural Network Formation Assay for Burst Interspike Interval, Shafer Lab (AID 2284044);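 note: mean spike spacing inside bursts as AUC over recordings on days 5 7 9 12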;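 for AC50: potency for a decrease of within-burst interspike interval below DMSO level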
# In short: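 Primary rat cortical neurons on 48-well MEA plates, exposed from day 0 through day 12, treatment renewed at DIV 5 and 9. Within-burst interspike interval recorded days 5, 7, 9, 12, well-averaged, summarised as AUC; negative fit versus DMSO.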
# [7] = CCTE_Shafer_MEA_dev_burst_duration_mean: CCTE's Neural Network Formation Assay for Mean Burst Duration, Shafer Lab (AID 2284045);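 for AC50: curve fitted for loss meaning shorter burst duration than DMSO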
# In short: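 Primary rat cortical neurons on 48-well 16-electrode MEA plates, exposed from day 0 with renewal at DIV 5 and 9; spontaneous activity recorded on days 5, 7, 9, 12. Well-mean burst duration across bursting electrodes, collapsed as trapezoidal AUC; DMSO baseline.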
# [8] = CCTE_Shafer_MEA_dev_interburst_interval_mean: CCTE's Neural Network Formation Assay for Mean Interburst Interval, Shafer Lab (AID 2284046);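 note: well-mean interburst interval of bursting electrodes as AUC over four recording days; curve fitted for decrease in interburst interval relative to DMSO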
# In short: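 Recordings on days 5, 7, 9 and 12 give well-mean interburst interval across actively bursting electrodes, summarized as area under the curve. Cultures: rat cortical neurons, continuous exposure from day 0, compound renewed at feeds; decrease analyzed versus DMSO.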
# [9] = CCTE_Shafer_MEA_dev_inter_network_spike_interval_mean: CCTE's Neural Network Formation Assay for Mean Inter-network Spike Interval, Shafer Lab (AID 2284047);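 for AC50: potency for a decrease in mean inter-network spike interval below DMSO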
# In short: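 Primary rat cortical neurons on 16-electrode MEA wells, exposed from plating day 0 through DIV 12, compound renewed at DIV 5 and 9 media changes. Mean interval between network-spike peaks recorded DIV 5, 7, 9, 12; collapsed as trapezoidal AUC, fitted downward versus DMSO.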
# [10] = CCTE_Shafer_MEA_dev_network_spike_peak: CCTE's Neural Network Formation Assay for Mean Number of Electrodes in Network Spike, Shafer Lab (AID 2284049);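 for AC50: fitted for loss of signal meaning fewer electrodes in network spikes than DMSO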
# In short: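 Network-spike peak electrode count from recordings on days 5, 7, 9 and 12 was combined as trapezoidal area under the curve. Rat cortical cultures were treated continuously from plating, with compound renewed at each feed (DIV 5, 9); fits versus DMSO.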
# [11] = CCTE_Shafer_MEA_dev_spike_duration_mean: CCTE's Neural Network Formation Assay for Mean Spike Duration, Shafer Lab (AID 2284051);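 note: mean network spike duration pooled as area under curve over DIV 5 to 12 recordings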;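 for AC50: potency for a decrease in mean network spike duration versus DMSO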
# In short: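 Primary rat cortical neurons on 16-electrode MEA wells (PEI-coated, laminin in plating drop), exposed from plating through DIV 12 with compound renewed at DIV 5 and 9. Mean network-spike duration recorded DIV 5, 7, 9, 12; trapezoidal AUC across days, DMSO baseline.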
# [12] = CCTE_Shafer_MEA_dev_network_spike_duration_std: CCTE's Neural Network Formation Assay for Standard Deviation of Network Spike Duration, Shafer Lab (AID 2284052);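 note: area under curve of spike duration SD across recording days 5 to 12; hits are decreases in network spike duration SD versus DMSO vehicle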
# In short: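 Primary rat cortical neurons on PEI-coated 16-electrode MEA wells, exposed from plating day 0 through day 12 with compound renewed at DIV 5 and 9. Network spike duration SD recorded on days 5, 7, 9, 12, collapsed as trapezoidal AUC; loss-of-signal fit versus DMSO.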
# [13] = CCTE_Shafer_MEA_dev_per_network_spike_spike_number_mean: CCTE's Neural Network Formation Assay for Mean Number of Spikes in a Network Spike, Shafer Lab (AID 2284053);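 for AC50: fitted as decrease in spikes per network spike relative to DMSO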
# In short: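 Primary rat cortical neurons on 48-well, 16-electrode MEA plates were exposed from plating to DIV 12, with dosing renewed on DIV 5 and 9. Spikes per network spike (0.05 s peak window) were recorded on DIV 5, 7, 9 and 12 and collapsed as trapezoidal AUC versus DMSO.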
smiles,measurement,setting,value
C/C(=C/C=C/[C@@H](C)C(=O)O)[C@H]1CN[C@H](C(=O)O)[C@H]1CC(=O)O,AC50,[1],0.068 µM (active)
same,outcome,[1],inactive
same,AC50,[2],2.06 µM (active)
same,outcome,[2],inactive
same,AC50,[3],0.97 µM (active)
same,outcome,[3],inactive
same,AC50,[4],0.131 µM (active)
same,outcome,[4],inactive
same,AC50,[5],1.28 µM (active)
same,outcome,[5],inactive
same,AC50,[6],1.33 µM (active)
same,outcome,[6],inactive
same,AC50,[7],0.992 µM (active)
same,outcome,[7],inactive
same,AC50,[8],0.0322 µM (active)
same,outcome,[8],inactive
same,AC50,[9],0.16 µM (active)
same,outcome,[9],inactive
same,AC50,[10],1.83 µM (active)
same,outcome,[10],inactive
same,AC50,[11],1.13 µM (active)
same,outcome,[11],inactive
same,AC50,[12],0.259 µM (active)
same,outcome,[12],inactive
same,AC50,[13],1.05 µM (active)
same,outcome,[13],inactive
